# PubChem BioAssay
# Several values for one entry are separate records, joined by “and”; a condition that tells them apart may be missing. Identical values can stand only once. Activity calls are given as the source filed them.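 Rule for the calls, unless noted: active = inhibition at or above 50% relative to wild type and mutant plate controls; inactive = inhibition below 50%.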
# Columns and labels:
# [1] = endothelial E-selectin expression blockers – imaging, HUVEC, immunofluorescence, MLSMR starter and 10KST1 sets, primary screen (AID 487;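 active = visually confirmed hit in the image check and inhibition above 20%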;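 for inhibition: signal is fraction of cell area covered by stained E-selectin grains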;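 for nuclei count: 100% = median nuclei count of all wells on the same plate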); conditions: HUVEC TNFalpha-induced E-selectin immunofluorescence imaging, at 2 µM; inhibition: stronger effect = higher value; nuclei count: measured here: cell number, toxicity
# [2] = Primary imaging screen for DUSP6 inhibitors that restore phospho-Erk in transfected HeLa cells, chemical complementation (AID 609;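 active = compounds giving at least 50% inhibition in the cell-based MKP-3 phosphatase rescue imaging test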;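 for inhibition: phospho-Erk level distribution per well compared with pooled transfected vehicle control wells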); conditions: HeLa MKP-3 transfected, phospho-Erk imaging KS statistic, at 10 µM, cells stimulated with TPA for 15 min
# [3] = molecular target: Dual specificity protein phosphatase 6 (Homo sapiens) (UniProt Q16828); assay: as above; conditions: HeLa MKP-3 transfected, phospho-Erk imaging KS statistic; at 10 µM; stronger effect = higher value; cells stimulated with TPA for 15 min
# Dual specificity protein phosphatase 6 (Homo sapiens), sequence (Q16828 whole entry, looked up): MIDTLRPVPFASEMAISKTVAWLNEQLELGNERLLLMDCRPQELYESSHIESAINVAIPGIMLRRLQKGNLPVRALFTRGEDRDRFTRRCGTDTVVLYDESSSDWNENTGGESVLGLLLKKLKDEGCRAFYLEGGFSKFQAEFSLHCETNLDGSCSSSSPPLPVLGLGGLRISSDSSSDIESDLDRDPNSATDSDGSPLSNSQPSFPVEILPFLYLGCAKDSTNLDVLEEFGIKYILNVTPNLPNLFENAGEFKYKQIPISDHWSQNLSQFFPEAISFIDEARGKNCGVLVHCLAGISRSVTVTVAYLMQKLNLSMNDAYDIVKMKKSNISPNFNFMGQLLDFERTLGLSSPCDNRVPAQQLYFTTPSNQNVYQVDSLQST
# [4] = molecular target: Voltage-gated potassium channel subunit beta-2 (Rattus norvegicus) (UniProt P62483); assay: inhibitors of rat Kvbeta2 reductase activity – biochemical, NADPH fluorescence, primary screen (AID 622;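 active = fluorescence slope higher than the sample average by over 3 SD, cut at about -0.22 in these data, passing the limit was not always enough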;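 note: slope of raw intensity against log time taken from 70 to 1610 s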); conditions: recombinant KvBeta, 4-cyanobenzaldehyde reduction, at 10 µM, stronger effect = higher value
# Voltage-gated potassium channel subunit beta-2 (Rattus norvegicus), sequence (P62483 whole entry, looked up): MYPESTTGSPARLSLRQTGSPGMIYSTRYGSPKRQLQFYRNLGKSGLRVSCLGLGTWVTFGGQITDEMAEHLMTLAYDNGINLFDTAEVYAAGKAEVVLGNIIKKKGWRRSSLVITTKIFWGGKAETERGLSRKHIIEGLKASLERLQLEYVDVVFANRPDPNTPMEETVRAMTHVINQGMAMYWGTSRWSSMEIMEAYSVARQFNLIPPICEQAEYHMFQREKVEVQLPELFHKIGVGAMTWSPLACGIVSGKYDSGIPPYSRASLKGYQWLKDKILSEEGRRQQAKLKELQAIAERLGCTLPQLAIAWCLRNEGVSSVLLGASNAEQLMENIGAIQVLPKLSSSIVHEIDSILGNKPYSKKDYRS
# [5] = molecular target: Voltage-gated potassium channel subunit beta-2 (Rattus norvegicus) (UniProt P62483); assay: enhancers of rat Kvbeta2 NADPH turnover – biochemical, NADPH fluorescence, primary screen (AID 623;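 active = NADPH fluorescence slope more negative than the mean of all samples by about 3 SD, 99.7% confidence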;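 note: fluorescence intensity change per second fitted from 20 to 320 s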); conditions: Recombinant KvBeta, NADPH fluorescence decrease slope, 10 min; at 10 µM; stronger effect = lower value
# [6] = molecular target: Muscarinic acetylcholine receptor M4 (Homo sapiens) (UniProt P08173); assay: M4-linked GIRK flux change, two-sided – cell-based, HEK293 M4/GIRK, thallium flux, BTC-AM, M4 allosteric agonist project, primary screen (AID 625;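 active = fluorescence slope after compound addition differing from the mean of all tested samples at 99.7% confidence, mostly higher but some lower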;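 note: thallium influx through GIRK channels coupled to M4 in HEK293 cells with BTC-AM dye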); conditions: at 10 µM, actives lie on both sides
# Muscarinic acetylcholine receptor M4 (Homo sapiens), sequence (P08173 whole entry, looked up): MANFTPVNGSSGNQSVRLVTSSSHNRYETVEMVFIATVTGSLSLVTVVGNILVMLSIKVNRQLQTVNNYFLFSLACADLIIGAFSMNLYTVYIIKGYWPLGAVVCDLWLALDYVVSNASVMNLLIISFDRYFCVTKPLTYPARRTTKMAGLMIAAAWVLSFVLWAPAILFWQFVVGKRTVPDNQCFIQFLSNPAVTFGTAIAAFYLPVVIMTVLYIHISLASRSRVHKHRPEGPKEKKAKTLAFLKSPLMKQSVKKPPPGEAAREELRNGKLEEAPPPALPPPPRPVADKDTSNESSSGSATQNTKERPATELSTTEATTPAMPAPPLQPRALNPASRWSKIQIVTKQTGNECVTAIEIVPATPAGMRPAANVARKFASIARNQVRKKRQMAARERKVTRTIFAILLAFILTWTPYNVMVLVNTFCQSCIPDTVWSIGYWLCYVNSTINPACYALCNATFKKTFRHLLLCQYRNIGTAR
# [7] = inhibitors of larval lipid processing in zebrafish, primary screen, whole organism, PED6 fluorescence, gall bladder and intestine (AID 686;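 active = a full or partial loss of lipid-probe fluorescence in the fish gall bladder, intestine or both, judged by eye; inactive = no fluorescence loss, or compound toxic to the fish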;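 note: larvae 5 to 7 days old with five fish per well; signal comes from phospholipase A2 cleavage of quenched PED6 carried via bile; overnight exposure to compound and PED6 before scoring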); conditions: Zebrafish larvae PED6 lipid processing, fluorescence scoring; screened at 20 µM (by protocol)
# [8] = loss of swimming-algae plug formation – whole organism, Chlamydomonas reinhardtii, WT vs cilia-less mutant, absorbance, 96-well, primary screen (AID 463189); conditions: Chlamydomonas reinhardtii gravitaxis, OD600 absorbance, 2 days; at 10 µM; stronger effect = higher value;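 note: 0% = wild type cc124 cells in DMSO and 100% = ciliumless bld1 mutant cells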
# [9] = molecular target: Alpha-2C adrenergic receptor (Homo sapiens) (UniProt P18825); assay: compounds altering alpha2C-coupled GIRK flux – cell-based, HEK293 alpha2C/GIRK1/2, thallium flux, primary screen (AID 624;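 active = fluorescence slope after compound addition differing from the mean of all screened samples at 99.7% confidence, in either direction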;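 note: slope of fluorescence ratio to pre-addition baseline per second over 15 to 24 s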); conditions: thallium flux BTC fluorescence, at 10 µM, actives lie on both sides
# Alpha-2C adrenergic receptor (Homo sapiens), sequence (P18825 whole entry, looked up): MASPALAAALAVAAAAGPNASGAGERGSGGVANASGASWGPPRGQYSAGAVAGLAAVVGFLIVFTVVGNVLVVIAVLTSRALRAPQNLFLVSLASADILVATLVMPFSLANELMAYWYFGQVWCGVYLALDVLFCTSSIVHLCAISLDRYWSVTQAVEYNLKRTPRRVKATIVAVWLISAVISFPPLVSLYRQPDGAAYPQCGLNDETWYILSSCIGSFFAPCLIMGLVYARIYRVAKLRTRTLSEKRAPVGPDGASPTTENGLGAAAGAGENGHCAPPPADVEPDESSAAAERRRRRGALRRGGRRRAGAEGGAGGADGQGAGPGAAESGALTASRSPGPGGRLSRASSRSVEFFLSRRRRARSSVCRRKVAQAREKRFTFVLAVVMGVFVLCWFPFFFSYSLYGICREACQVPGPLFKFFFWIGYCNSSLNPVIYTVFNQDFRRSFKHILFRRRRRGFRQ
# [10] = blockers of RIG-like receptor reporter activation – cell-based, Sendai virus stimulus, luciferase, 10K MLSCN set, TLR/RLR signaling modifier project, primary screen (AID 602276;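 active = inhibition at or above 50% at 10 µM; inactive = inhibition below 50%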;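 note: firefly luciferase from ISG56 promoter only with Renilla not read in this screen; 0% = Sendai virus plus DMSO and 100% = medium plus DMSO without virus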); conditions: HEK293 RL24 IRF3 luciferase reporter, at 10 µM, stronger effect = higher value
# [11] = TLR3 IRF3 reporter activation blockers – cell-based, poly I:C stimulus, luciferase, 10K MLSCN set, primary screen (AID 602277;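 active = inhibition of the reporter signal at or above 50%; inactive = inhibition below 50%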); conditions: HEK293-TLR3 RL24 IRF3 luciferase reporter, at 10 µM, stronger effect = higher value
# [12] = reduction of polyQ htt aggregates in cells – imaging, exon1htt(103Q)mCFP cells, high-content imaging, primary screen (AID 483;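 active = visual image review flags a hit and inhibition of aggregation exceeds 20%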;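 note: compound exposure lasted 3 days before fixation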;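 for nuclei count: percent of the per-plate median nuclei count of sample wells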); conditions: exon1htt(103Q)mCFP cell line, aggregate imaging, at 2 µM; inhibition of aggregation: stronger effect = higher value; nuclei count: measured here: cell count, toxicity
# [13] = measured here: cell density z-score
# [14] = measured here: nuclear c-Myc green intensity z-score
# [15] = measured here: nuclear pErk red intensity z-score, stronger effect = higher value
Compound,inhibition [1],nuclei count [1] [%],"z-score [2, 13]","z-score [2, 14]","z-score [2, 15]",inhibition [3],fluorescence slope [4],NADPH fluorescence slope [5],fluorescence slope [6],outcome [7],inhibition [8],slope [9],inhibition [10],inhibition [11],inhibition of aggregation [12],nuclei count [12] [%]
CCOC(=O)c1ccc(CSc2ncn[nH]2)o1,-61.8% (inactive),156,0.633,-0.893,-0.304,17% (inactive),-0.407 (inactive),-3.4e-05 (inactive),0.00583 (inactive),inactive,10.3% (inactive),,,,,
O=C(c1ccc(N2C(=O)C3CC=C(Cl)CC3C2=O)cc1)N1CCCCC1 (stereo unspecified),-148% (inactive),163,0.548,-0.00489,-2.02,15.1% (inactive),-0.379 (inactive),-2.5e-05 (inactive),0.00666 (inactive),inactive,-0.983% (inactive),,,,,
CC[C@H]1CN2CCc3cc(OC)c(OC)cc3[C@@H]2C[C@@H]1C[C@H]1NCCc2cc(OC)c(OC)cc21,103% (active),103,0.501,-0.649,0.619,11.3% (inactive),-0.553 (inactive),-3.6e-05 (inactive),,inactive,69.7% (active) and 130% (active),0.00425 (inactive),-28.7% (inactive),103% (active),,
COc1cc(C)nc(Oc2ccc(=O)[nH]n2)n1,-34.6% (inactive),147,-0.3,1.04,-1.72,5.57% (inactive),-0.296 (inactive),-4e-05 (inactive),0.00779 (inactive),inactive,34.1% (inactive),,,,,
O=C(O)c1ccc(COCC(F)(F)C(F)F)o1,-92.5% (inactive),150,-0.0306,-1.01,0.623,5.26% (inactive),-0.428 (inactive),-0.000116 (inactive),,inactive,25% (inactive),0.00477 (inactive),,,,
CC(=O)O[C@@]12CO[C@@H]1C[C@H](O)[C@@]1(C)C(=O)[C@H](O)C3=C(C)[C@@H](OC(=O)[C@H](O)[C@@H](NC(=O)OC(C)(C)C)c4ccccc4)C[C@](O)([C@@H](OC(=O)c4ccccc4)[C@H]21)C3(C)C,,,-1.36,0.683,1.58,-9.66% (inactive),-0.48 (inactive),-5.5e-05 (inactive),,inactive,22.5% (inactive),0.00555 (inactive),37.7% (inactive),38.9% (inactive),-77% (inactive),4.4
COc1ccc([C@@H]2Sc3ccccc3N(CCN(C)C)C(=O)[C@@H]2OC(C)=O)cc1,-27.1% (inactive),104,0.794,-1.47,0.473,-4.44% (inactive),-0.507 (inactive),-7.4e-05 (inactive),,inactive,4.06% (inactive) and -15.6% (inactive),0.00609 (inactive),16.3% (inactive),35.5% (inactive),,
Clc1ccc2nc(N3CCNCC3)nc(-c3ccccc3)c2c1,14.5% (inactive),144,0.81,-0.0975,1.71,7.48% (inactive),-0.23 (inactive),-6.4e-06 (inactive),0.00627 (inactive),inactive,151% (active),,,,,
CCOC(=O)C(Oc1ccc(=O)[nH]n1)C(C)=O (stereo unspecified),-70.7% (inactive),105,-0.778,0.196,-1.16,22.7% (inactive),-0.398 (inactive),-7.7e-06 (inactive),0.00606 (inactive),inactive,-3.15% (inactive),,,,,
CN(C)/C=C1\N=C(c2cccs2)OC1=O,-85.3% (inactive),178,-0.766,-0.714,0.335,1.75% (inactive),-0.406 (inactive),-4e-05 (inactive),0.00407 (inactive),inactive,26.8% (inactive),,,,,
O=C(NCC1CCCCN1)c1cc(OCC(F)(F)F)ccc1OCC(F)(F)F (stereo unspecified),-29.3% (inactive),107,0.584,0.032,0.103,15.3% (inactive),-0.495 (inactive),-5.3e-05 (inactive),,inactive,-10.1% (inactive) and -10.2% (inactive),0.00342 (inactive),-8.5% (inactive),50.6% (active),,
CN1CCN(C2=Nc3cc(Cl)ccc3Nc3ccccc32)CC1,-176% (inactive),132,-0.235,0.0948,0.322,-0.493% (inactive),-0.457 (inactive),-6.9e-05 (inactive),0.00391 (inactive),inactive,-2.62% (inactive) and 13.2% (inactive),,2.76% (inactive),60.3% (active),,
CC1(C)CC(=O)C=C(N=CC2=C(O)CC(C)(C)CC2=O)C1,-39.1% (inactive),174,-0.899,1.02,0.848,9.39% (inactive),-0.363 (inactive),-4.6e-05 (inactive),0.00557 (inactive),inactive,8.63% (inactive),,,,,
Cc1nc2sc(C)c(C)c2c(=O)o1,-24.2% (inactive),180,-0.563,-1.75,1.05,-5.89% (inactive),-0.39 (inactive),-4.5e-05 (inactive),0.0058 (inactive),inactive,6.15% (inactive),,,,,
COc1ccc(OCC(=O)OCCN(C)C)cc1,-159% (inactive),170,-1.95,-1.2,-0.272,-10.6% (inactive),-0.383 (inactive),-2.2e-05 (inactive),,inactive,6.76% (inactive),0.00493 (inactive),,,,
Nc1nc2c(ncn2COCCO)c(=O)[nH]1,-45.2% (inactive),98.5,-1.3,0.247,-1.02,3.45% (inactive),-0.446 (inactive),-8.2e-06 (inactive),,inactive,-9.79% (inactive) and -10% (inactive),0.00457 (inactive),-1.97% (inactive),26.2% (inactive),,
O=C(CCN1CCCC1Cc1ccccc1)c1ccc2c(c1)OCCO2 (stereo unspecified),-106% (inactive),162,-1.44,-1.2,0.369,1.75% (inactive),-0.423 (inactive),-6.5e-05 (inactive),0.00498 (inactive),inactive,7.98% (inactive),,,,,
CCCCOc1ccccc1P(=O)(O)CP(=O)(c1ccccc1)c1ccccc1,-205% (inactive),192,-0.204,-0.49,0.473,-5.89% (inactive),-0.436 (inactive),-3e-05 (inactive),0.00473 (inactive),inactive,2.4% (inactive),,,,,
c1ccc2c(c1)nc(CN1CCOCC1)n1c3ccccc3nc21,-88% (inactive),174,-0.838,-0.224,1.09,-3.98% (inactive),-0.309 (inactive),-2.8e-05 (inactive),0.00659 (inactive),inactive,-4.79% (inactive),,,,,
C1CNCCNCCCNCCNC1,,,,,,,-0.454 (inactive),-6.6e-05 (inactive),,inactive,-15.9% (inactive),,,,19.7% (inactive),100
COc1ccc[nH]c1=O,-53.5% (inactive),156,-0.586,0.536,-1.08,11.3% (inactive),-0.41 (inactive),-4.9e-05 (inactive),0.00623 (inactive),inactive,14.4% (inactive),,,,,
Cc1nnc(NS(=O)(=O)c2ccc(N)cc2)s1,-81.2% (inactive),125,0.0804,0.446,0.118,19% (inactive),-0.526 (inactive),-3.2e-05 (inactive),,inactive,-0.666% (inactive),0.00418 (inactive),-4.22% (inactive),-8.79% (inactive),,
COC(=O)C1C(=O)NCC1c1ccccc1 (stereo unspecified),1.3% (inactive),81.1,5.99,-1.76,-1.15,49.5% (inactive),-0.482 (inactive),-4e-05 (inactive),0.00479 (inactive),inactive,31.4% (inactive),,,,,
COc1cc(C(=O)NCC(=O)n2nc(C)cc2C)cc(OC)c1OC,19% (inactive),141,1.48,0.2,-2.19,20.8% (inactive),-0.389 (inactive),7.5e-06 (inactive),0.00583 (inactive),inactive; toxic,-4.24% (inactive),,,,,
COc1ccc(C(=O)C2CCCCC2=O)cc1 (stereo unspecified),43.3% (inactive),127,-0.682,-0.8,1.6,-2.07% (inactive),-0.407 (inactive),-7e-05 (inactive),0.00364 (inactive),inactive,20% (inactive),,,,,
Oc1oc(-c2ccccc2)nc1C=NCc1ccncc1,5.8% (inactive),104,0.0106,-0.425,0.0699,13.2% (inactive),-0.353 (inactive),7.6e-07 (inactive),0.00715 (inactive),inactive,-10.3% (inactive),,,,,
CCn1cc(/C=N/O)c(C)n1,-98.3% (inactive),153,1.83,-0.528,-0.0353,13.2% (inactive),-0.345 (inactive),-3.9e-05 (inactive),0.00667 (inactive),inactive,17.2% (inactive),,,,,
